Compound activity: PubChem BioAssay, Buhrlage Lab, Dana-Farber Cancer Institute and Novartis Institutes for BioMedical Research (Cambridge, Mass)
The list is not random: actives were taken first. Their share in the collection is about 13%.
USP17 block – inhibitors of human USP17 deubiquitinase; A8MUK1; purified USP17, Ub-rhodamine cleavage fluorescence, 3 h; AID 1645855; hit rate 6.5% among 47,000; inhibition, % at 50 µM
USP30 inh – blocks human USP30 ubiquitin-rhodamine cleavage. purified USP30, Ub-rhodamine cleavage fluorescence. inhibition, % at 25 µM. hit rate 5.3% among 47,000. AID 1645860
Target sequence (Q70CQ3 whole entry, looked up): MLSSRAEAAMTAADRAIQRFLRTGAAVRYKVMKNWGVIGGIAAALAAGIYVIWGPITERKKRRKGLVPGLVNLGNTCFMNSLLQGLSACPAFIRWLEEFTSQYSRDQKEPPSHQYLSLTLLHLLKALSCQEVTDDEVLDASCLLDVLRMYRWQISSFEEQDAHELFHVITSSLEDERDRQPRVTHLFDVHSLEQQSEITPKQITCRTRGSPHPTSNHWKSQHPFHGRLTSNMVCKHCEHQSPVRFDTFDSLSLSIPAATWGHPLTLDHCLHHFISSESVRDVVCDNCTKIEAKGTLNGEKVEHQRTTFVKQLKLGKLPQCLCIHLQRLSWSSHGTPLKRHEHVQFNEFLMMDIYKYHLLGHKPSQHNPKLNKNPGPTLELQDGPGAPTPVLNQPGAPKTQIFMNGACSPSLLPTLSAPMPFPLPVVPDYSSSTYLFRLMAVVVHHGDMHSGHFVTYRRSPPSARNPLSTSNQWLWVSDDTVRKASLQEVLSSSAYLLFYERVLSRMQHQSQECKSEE
USP28 block – human USP28 deubiquitinase inhibition | Q96RU2 | purified USP28, Ub-rhodamine cleavage fluorescence, 30 min | inhibition, % at 25 µM | hit rate 3% among 47,000
USP8 inh – inhibitors of human USP8 deubiquitinase; P40818; purified USP8, Ub-rhodamine cleavage fluorescence, 30 min; inhibition, % at 20 µM; hit rate 4.2% among 47,000; AID 1645853
The depositor's hits bear a star; i = inactive; x = no result given. No stated cut-off is given here; in the data, active means inhibition above about 30%; inactive means the rest.

SMILES	USP17 block	USP30 inh	USP28 block	USP8 inh
O=C(CC(C(=O)Nc1ccc2c(c1)OCO2)C(=O)c1ccccc1)Nc1ccc(Cl)cc1F (configuration not stated)	34.2*	58.9*	19.2	22.4
Cc1ccc(C)c(Nc2nc3c(S(=O)(=O)c4ccccc4)nnn3c3ccccc23)c1	19.1	18.4	10.2	39.2*
COc1ccccc1NC(=O)c1cc(-c2ccccn2)nc2ccccc12	58.6*	28.2	2.9	8.9
O=C1CC(c2nc3ccccc3n2CCOc2ccc(Cl)cc2)CN1c1ccccc1 (configuration not stated)	66.3*	72.4*	24.8	86.7*
Cc1cc(C)c(NC(=O)/C=C/c2ccc3ccccc3n2)c(C)c1	34.0*	-140.2	-58.4	17.6
O=C(Cn1ncc2c(N3CCCCC3)ncnc21)NCc1ccc2c(c1)OCO2	54.9*	55.4*	13.4	1.7
C[C@H]1[C@H](C)CCC23CC[C@]4(C)[C@@](C=CC5[C@@]6(C)CC[C@H](O)C(C)(C)[C@@H]6CC[C@]54C)(OC2=O)[C@H]13 (some centres not stated)	50.3*	56.2*	38.4*	1.0
CN(C)S(=O)(=O)c1cccc(-c2nnc(C3(c4ccccc4)CCOCC3)o2)c1	-5.5	-2.3	-8.7	3.1
CCC1=C(c2ccc(C)cc2)S(=O)(=O)NC1=NCC(=O)NCc1ccccc1F	60.3*	27.2	13.0	-1.6
COc1cnc(CSc2ccc(C)cc2)cc1OCC(=O)Nc1ccccc1	5.8	35.6*	-5.9	-7.8
COCCn1cnc2c1c(=O)n(CC(=O)c1ccc3c(c1)OCCO3)c(=O)n2Cc1ccccc1	-23.8	-12.6	-8.5	-25.4
Cc1cc(=O)oc2cc(NC(=O)c3ccccc3C(=O)O)ccc12	8.9	x	x	0.7
O=C1N(Cc2ccc(F)cc2)CCN1c1ccc2c(c1)CCC2	26.6	31.3*	51.9*	12.4
O=[N+]([O-])c1cccc(-c2csc(-c3ccc4c(c3)OCO4)n2)c1	20.5	14.1	4.3	31.4*
O=C(NC1CCCc2ccccc21)c1ccc(=O)[nH]c1 (configuration not stated)	-17.7	-75.0	-23.9	-107.0
COc1ccc(-n2c(SCC(=O)c3ccc(F)cc3)nnc2-c2cccnc2)cc1	70.7*	22.2	7.5	23.7
Cn1c(NC(=O)c2ccccc2F)c(-c2ccc3c(c2)OCO3)c(=O)c2ccccc21	4.2	3.8	0.7	0.0
COCCn1c(SCC(=O)Nc2ccc(C(C)=O)cc2)nnc1-c1c[nH]c2ccccc12	-1.7	5.3	13.9	-1.5
Cc1ccc2cc3c(nc2n1)CCN(C(=O)c1ccc(C(F)(F)F)nc1)C3	-84.3	-352.4	-115.7	-43.5
CNc1nc2c(c(=O)n1C)CN(S(=O)(=O)c1ccc(C(F)(F)F)cc1)CC2	-0.1	-0.5	-6.0	-5.2
COc1ccc(-c2nc3cnccc3o2)cc1NC(=O)CC(C)C	8.3	22.0	4.5	0.5
COCC(=O)N1CCC([C@@H]2C[C@H](C(F)(F)F)n3nc(C(C)(C)C)cc3N2)CC1	51.1*	x	x	0.3
O=C(CCCC(=O)N(c1cccc(C(F)(F)F)c1)C(C(=O)NC1CCCC1)c1ccc(F)cc1)Nc1ccccn1 (configuration not stated)	11.9	28.2	3.5	3.3
COc1ccc(NC(=O)c2cc(-c3ccco3)on2)c(OC)c1	-54.0	-149.6	-46.6	-95.9
O=C(NCc1ccccc1Cl)c1ccc(-c2nnc(-c3ccccc3)o2)cc1	62.3*	35.9*	8.2	-4.0
SMILES	USP17 block	USP30 inh	USP28 block	USP8 inh
O=C(NCc1cccc(C(F)(F)F)c1)c1ccc(-n2cccn2)nc1	6.6	31.6*	5.8	-10.5
O=C(Oc1coc(CSc2ncccn2)cc1=O)c1c(F)cccc1Cl	-2.4	-15.2	10.6	29.2
Cn1c(NC(=O)c2cccc(Br)c2)c(-c2ccc(Cl)cc2)c(=O)c2ccccc21	40.7*	-37.4	-24.4	-6.2
O=C(CCCCn1c(=O)c2ccccc2n(CC(=O)Nc2ccc(Br)cc2F)c1=O)NCc1ccco1	-133.8	i	-250.2	-230.9
COc1ccc2cc(-c3nc4cc(C)ccn4c3NCc3ccccc3)c(=O)[nH]c2c1	x	-413.3	-219.6	-194.5
O=C(Cc1ccc(-n2c(=O)c3ccccc3n(CC(=O)Nc3ccc(F)cc3F)c2=O)cc1)NCc1ccco1	-22.7	-64.0	-6.8	15.1
O=C(NCc1ccncc1)C1CN(C(=O)c2ccccc2F)CC12CCOCC2 (configuration not stated)	-0.3	-6.9	-8.0	-14.2
CC(=O)N1CCCCCC1C1CCN(c2ncnc3ccccc23)CC1 (configuration not stated)	-5.7	-7.8	-12.5	-2.9
O=C(O)c1ccc(NCc2nc3ccccc3n2Cc2ccccc2F)cc1	27.7	20.3	12.7	22.6
Cc1ccc2[nH]c3c(=O)n(CC4CCCO4)cnc3c2c1 (configuration not stated)	68.0*	43.5*	-4.3	4.1
Cc1ccsc1CN(C(=O)c1cc2ccccc2oc1=O)C1CCS(=O)(=O)C1 (configuration not stated)	-15.7	-16.8	-4.5	-3.2
COc1ncccc1C(=O)N1CCCCC1c1ccn2nccc2n1 (configuration not stated)	-38.6	-19.4	-16.7	1.1
O=C(CN1CCC2(CC1)N=C(c1ccc(Cl)cc1)C(=O)N2)Nc1cccc(Cl)c1	-11.6	4.2	-2.3	-14.2
COc1cc(NC(=O)c2ncoc2-c2ccco2)cc(OC)c1	12.0	-26.4	0.8	17.7
COc1ccc(NC(=O)NC(COC(=O)Nc2ccc(OC)cc2)c2ccccc2)cc1 (configuration not stated)	59.9*	94.7*	32.9*	25.4
O=C(c1ccco1)N1CCN(C(c2cccc(F)c2)c2sc3ncnn3c2O)CC1 (configuration not stated)	-0.1	0.4	1.0	12.4
O=C(COC(=O)c1n[nH]c2ccccc12)Nc1ccc(N2CCCCC2)cc1	59.2*	38.5*	24.8	4.7
Cc1ccc(CNC(=O)Cn2c(=O)n(CCCC(=O)NCc3ccc(F)cc3)c(=O)c3ccccc32)cc1	33.4*	17.9	13.1	43.2*
Cc1ccc(Cn2nnc(-c3noc(-c4ccc[nH]4)n3)c2C)cc1	20.5	21.8	62.3*	5.0
O=C([C@H]1C[C@@H]2CN(Cc3ccccc3)C[C@H]1O2)N1CCCC1	-13.6	0.1	-2.7	0.6
CN(C)c1cc(-n2cnc(C(=O)Nc3ccccc3)c2)ncn1	17.1	26.0	9.0	-6.8
COc1ccc(S(=O)(=O)Nc2ccc3nn(C)cc3c2)cc1	33.7*	-62.9	-13.0	77.0*
CC(OC(=O)c1cc(S(=O)(=O)Nc2ccccc2F)ccc1Cl)C(=O)Nc1ccc([N+](=O)[O-])cc1C(F)(F)F (configuration not stated)	10.4	-7.5	14.6	-97.5
O=C(CSc1nnc(-c2ccc3c(c2)OCCO3)o1)N1CCCc2ccccc21	-31.0	26.7	14.1	6.8
O=C(Nc1ccc2nc(NS(=O)(=O)c3ccccc3)sc2c1)C1CCCCC1	7.4	2.6	0.3	2.1
Cn1c(NC(=O)c2ccc(Cl)cc2)c(-c2ccccc2)c(=O)c2ccccc21	4.0	0.1	-10.2	-1.6
COc1cc(OC)cc(-n2c(=O)c3ccccc3n(CC(=O)NCCC3=CCCCC3)c2=O)c1	29.1	22.2	-19.3	23.0
